Source: PubChem (National Center for Advancing Translational Sciences (NCATS))
Compounds with a hit are over-represented: about 1.2% of the library has one in this group of screens.
TrxR1 substrate = qHTS Assay for Substrates of Mammalian Selenoprotein Thioredoxin Reductase 1 (TrxR1): qHTS; Thioredoxin reductase 1, cytoplasmic (Rattus norvegicus), O89049; purified TrxR1 substrate turnover, NADPH consumption readout; AID 588456, 2011; Potency, µM (highest dose often 114 µM), for inactives: at the top dose activity change, negative = substrate turnover; hit rate 0.01% among 390,000; note: potency is the fitted concentration of half-maximal effect; nearly all actives have a fitted effect of over 50% in size
Target sequence (O89049 whole entry, looked up): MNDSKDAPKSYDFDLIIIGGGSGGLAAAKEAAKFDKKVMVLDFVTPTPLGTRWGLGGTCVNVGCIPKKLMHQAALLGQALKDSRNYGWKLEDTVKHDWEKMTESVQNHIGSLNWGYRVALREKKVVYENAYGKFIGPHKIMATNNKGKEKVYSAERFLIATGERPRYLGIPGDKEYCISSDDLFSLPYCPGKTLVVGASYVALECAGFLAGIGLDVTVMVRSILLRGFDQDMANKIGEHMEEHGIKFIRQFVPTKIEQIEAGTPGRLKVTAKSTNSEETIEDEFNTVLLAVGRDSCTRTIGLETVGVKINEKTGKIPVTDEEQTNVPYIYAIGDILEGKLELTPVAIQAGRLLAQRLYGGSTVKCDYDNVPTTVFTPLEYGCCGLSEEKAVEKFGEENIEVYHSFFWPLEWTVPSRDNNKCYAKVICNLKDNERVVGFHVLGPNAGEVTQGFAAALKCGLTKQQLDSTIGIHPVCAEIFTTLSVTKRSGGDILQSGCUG
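Rat TrxR1, dispensed at 90 nM, was prereduced with 400 uM NADPH (final) for 5 min at ~22 deg C, then incubated with compound 15 min before 400 uM selenite. A first-read NADPH fluorescence drop versus no-compound background flagged substrates.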
PI4K2A inh = qHTS for small molecular inhibitors of PI4K2A. activity change, negative = inhibition, % at 76.9 µM. Phosphatidylinositol 4-kinase type 2-alpha (Homo sapiens), Q9BTU6. purified PI4K2A, ADP-Glo luminescence, 1 h; stronger effect = lower value. hit rate 0.13% among 420,000. AID 1346378, 2018; in the data active = activity change below about -50%; inconclusive = mostly about -30% to -49%;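 note: -100% = wells without enzyme as full effect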
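PI4K2A activity was measured by ADP-Glo luminescence: enzyme (4 ug/mL stock) and phosphatidylinositol (1.2 mM stock) in Tris pH 7.5/MgCl2/EGTA/Triton X-100 buffer were reacted with ATP (300 microM stock) for one hour at ambient temperature.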
rTrxR1 inhibitor = qHTS Assay for Inhibitors of Mammalian Selenoprotein Thioredoxin Reductase 1 (TrxR1): qHTS; Thioredoxin reductase 1, cytoplasmic (Rattus norvegicus), O89049; hit rate 1% among 390,000; Potency, µM (doses to about 114 µM), inactives show at the highest dose activity change, negative = inhibition, usual class: inhibitors; AID 588453, 2011; recombinant rTrxR1, NADPH fluorescence consumption, selenite substrate; note: potency is the fitted concentration of half-maximal effect; nearly all actives have a fitted effect of over 65% in size
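Rat TrxR1 (90 nM in the dispensed reagent) was pre-reduced with 400 uM NADPH for 5 min at room temperature, then incubated with compound for 15 min. After 400 uM selenite was added, NADPH fluorescence (Ex 340/Em 450 nm) was followed for 8 min.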
GALK inh = qHTS Assay for Inhibitors of Human Galactokinase (GALK); P51570; Purified GALK, Kinase-Glo residual ATP luminescence; Potency, µM (doses to about 57.5 µM), without a hit: top-dose activity change, negative = inhibition, usual class: inhibitors; hit rate 0.007% among 270,000; note: potency is the fitted concentration of half-maximal effect
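Quantitative HTS: GALK 5 nM, ATP 35 uM, galactose 100 uM, 1 h room temperature, then luciferase-based ATP detection.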
PKM2 activator = qHTS Assay for Activators of Human Muscle isoform 2 Pyruvate Kinase. AID 1631, 2009. Potency, µM (top dose mostly 57.5 µM), inactives show at the top dose activation, most hits filed as activators. hit rate 0.34% among 260,000. purified PKM2, Kinase-Glo ATP luminescence, activation; response scale: 0% is enzyme alone, no compound; note: potency is the fitted concentration of half-maximal effect; nearly all actives have a fitted effect of over 55% in size
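Purified hPK-M2 (>95%) run at intermediate activity with 0.1 mM ADP and 0.5 mM PEP in 50 mM imidazole pH 7.2, KCl, MgCl2; 1 h room temperature. ATP formed read by Kinase-Glo luminescence; normalized to uninhibited and no-enzyme controls.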
* marks the source's active call; other numbers are inactive results; [ ] = dose if it differs, or a comment. Unless noted, calls come from the whole dose curve; as a rule, active = well fitted curve in the direction sought with a large enough effect; inconclusive = small, poorly fitted or top-dose-only effect, or another doubt; inactive = no such curve, though single readings can be large; an effect the other way counts as inactive or inconclusive. Unless noted, % is set by controls: 0 for no effect and ±100 for the full control effect.

How did Clc1cccc[n+]1CCc1ccccc1 do in these assays?
TrxR1 substrate: 8%; rTrxR1 inhibitor: 45µM*

How did NC(=O)CSc1nnc(-c2ccco2)n1-c1ccccc1 do in these assays?
TrxR1 substrate: 1%; PI4K2A inh: 4; rTrxR1 inhibitor: 6%; GALK inh: -2%

How did COc1cc(/C=C/C(=O)OCC(=O)Nc2ccc(C)cc2[N+](=O)[O-])ccc1O do in these assays?
TrxR1 substrate: 8%; PI4K2A inh: -5; rTrxR1 inhibitor: 26%; GALK inh: 2%; PKM2 activator: 18µM*

What do the screens show for `CC1CC(C)CN(C(=O)c2ccc(-c3ccc([N+](=O)[O-])cc3)o2)C1` (stereo unspecified)?
TrxR1 substrate: -1%; PI4K2A inh: -8; rTrxR1 inhibitor: 18µM*

What do the screens show for `CCOc1ccc(-c2cc(OC(=O)c3ccc(OC)cc3)c3c(C)oc(C)c3c(=O)c2)cc1`?
TrxR1 substrate: -1%; PI4K2A inh: -1; rTrxR1 inhibitor: -23%

Results for Cc1ccc(C)c(/C=C/C(=O)c2ccccc(=O)c2O)c1 ?
TrxR1 substrate: -15%; PI4K2A inh: -3; rTrxR1 inhibitor: 50µM*; PKM2 activator: 17%

Results for COCCNC(=O)/C(C#N)=C/c1ccc(O)cc1 ?
TrxR1 substrate: -12%; PI4K2A inh: -69*; rTrxR1 inhibitor: -5%; GALK inh: 19%; PKM2 activator: -11%

Results for O=C1CCC[C@H]2Cc3nc4cccc(Cl)c4cc3C[C@]23CCCN13 ?
PI4K2A inh: 1

Results for O=C1CNC(=O)/C1=C/c1ccccc1 ?
TrxR1 substrate: -4%; PI4K2A inh: 0; rTrxR1 inhibitor: -19%; GALK inh: 3%; PKM2 activator: -16%

Results for C/C(=N\Nc1nc2c(s1)CCCC2)c1ccccc1 ?
TrxR1 substrate: -6%; PI4K2A inh: 0; rTrxR1 inhibitor: 50µM*; GALK inh: -5%; PKM2 activator: -19%

How did CCOC(=O)c1c(-c2ccc(C)o2)csc1NC(=O)CN1CCOCC1 do in these assays?
TrxR1 substrate: -10%; PI4K2A inh: 8; rTrxR1 inhibitor: inconclusive; GALK inh: 2%; PKM2 activator: inconclusive

How did COc1ccc(Cn2c(C)ccc2C)cc1 do in these assays?
TrxR1 substrate: -1%; PI4K2A inh: -3; rTrxR1 inhibitor: 32µM*; GALK inh: 1%; PKM2 activator: -3%

How did O=C(CC(Nc1cccc(Cl)c1Cl)C(=O)OCC(=O)c1cccs1)c1ccccc1 (stereo unspecified) do in these assays?
TrxR1 substrate: 4%; PI4K2A inh: 5; rTrxR1 inhibitor: inconclusive; GALK inh: 3%; PKM2 activator: -1%

Results for Cc1cccc(NC(=O)CSc2nnc(-c3ccco3)c(-c3ccco3)n2)c1C ?
TrxR1 substrate: -6%; PI4K2A inh: -28; rTrxR1 inhibitor: 2.8µM*; GALK inh: 3%; PKM2 activator: 21%

Results for CCOc1cc(C2NC(=O)NC(O)(C(F)(F)F)C2C(=O)c2ccccc2)ccc1OC (stereo unspecified) ?
TrxR1 substrate: 2%[57.1 µM]; PI4K2A inh: -1; rTrxR1 inhibitor: -14%[57.1 µM]; GALK inh: -1%; PKM2 activator: 6%

How did Cc1ccc(OCC(=O)Nc2ccccc2C(=O)OCc2cc(=O)n3c(C)csc3n2)cc1 do in these assays?
TrxR1 substrate: 1%[57.1 µM]; PI4K2A inh: -7; rTrxR1 inhibitor: -1%[57.1 µM]

Results for O=C(CCS(=O)(=O)c1ccccc1)N1CCCc2ccccc21 ?
TrxR1 substrate: 0%; PI4K2A inh: -3; rTrxR1 inhibitor: 71µM*; GALK inh: -2%; PKM2 activator: 3%

How did COc1ccc(C(=O)CCN2CCCCCC2)cc1 do in these assays?
TrxR1 substrate: 7%; PI4K2A inh: 23; rTrxR1 inhibitor: 0.79µM*; GALK inh: 2%; PKM2 activator: 2%

What do the screens show for `CCOC(=O)CC[C@@H]1CC[C@]2(CCCN(C(=O)c3ccco3)C2)O1`?
PI4K2A inh: 3

How did CC(=O)NNC(=S)NC(=O)c1cccc([N+](=O)[O-])c1 do in these assays?
TrxR1 substrate: 5%; PI4K2A inh: -7; rTrxR1 inhibitor: 50µM*; GALK inh: 0%; PKM2 activator: -17%

What do the screens show for `CC1(C)Cc2c(sc3ncnc(N)c23)CO1`?
TrxR1 substrate: 6%; PI4K2A inh: -5; rTrxR1 inhibitor: 15%; GALK inh: -3%; PKM2 activator: -1%

Results for O=C(CCC(=O)N1CCN(C2c3ccccc3-c3ccccc32)CC1)Nc1nnc(C(F)(F)F)s1 ?
PI4K2A inh: 2

What do the screens show for `COC(=O)/C(=C\c1ccc([N+](=O)[O-])o1)NC(=O)c1ccccc1`?
TrxR1 substrate: -15%; PI4K2A inh: -1; rTrxR1 inhibitor: 32µM*; GALK inh: 0%; PKM2 activator: -4%

Results for O=C(C=Cc1ccccc1)c1cccs1 ?
TrxR1 substrate: -10%; PI4K2A inh: 7; rTrxR1 inhibitor: 71µM*

Results for COc1ccc(C(C)=O)cc1COC(=O)CCNS(=O)(=O)c1ccc(C(C)=O)cc1 ?
TrxR1 substrate: -9%; PI4K2A inh: -2; rTrxR1 inhibitor: 40µM*; GALK inh: 7%; PKM2 activator: -7%

How did COc1ccccc1CC(=O)Nc1ccc2nc(Nc3cccc(Cl)c3)cc(C)c2c1 do in these assays?
TrxR1 substrate: 46%; PI4K2A inh: 1; rTrxR1 inhibitor: 4%

Results for O=C1CCCC(O)=C1Sc1ccccc1C(=O)O ?
TrxR1 substrate: -1%; PI4K2A inh: -7; rTrxR1 inhibitor: 20%; GALK inh: 0%; PKM2 activator: -3%

How did O=C(CCCc1c[nH]c2ccccc12)N1CCN(S(=O)(=O)c2cccs2)CC1 do in these assays?
TrxR1 substrate: 2%; PI4K2A inh: -2; rTrxR1 inhibitor: 13%; GALK inh: -2%; PKM2 activator: 1.6µM*

What do the screens show for `c1cnc2c(c1)ccc1cccnc12`?
TrxR1 substrate: 9%[57.1 µM]; PI4K2A inh: -1; rTrxR1 inhibitor: 12%[57.1 µM]; GALK inh: 0%; PKM2 activator: 0%

What do the screens show for `CCC(CC)C(=O)Nc1ccc(-c2cn3cccnc3n2)cc1`?
TrxR1 substrate: 765%; PI4K2A inh: -3; rTrxR1 inhibitor: 79µM*; GALK inh: 0%

What do the screens show for `CCOC(=O)c1c(-c2ccc(C)o2)csc1NC(=O)COC(=O)c1cccs1`?
TrxR1 substrate: 12%; PI4K2A inh: 3; rTrxR1 inhibitor: inconclusive; GALK inh: 2%; PKM2 activator: 3.2µM*
